# In paper PMC4336329 (PLoS ONE, 2015):
# The whole screen tested about 310,000 compounds, of which about 14,000 (4.5%) showed an effect of 50% or more. The effect is printed as a negative number. Only a selection was taken, and strong results are over-represented in it overall.
# Target: human ether-à-go-go-related gene (hERG) potassium channel (human, UniProt Q12809)
# Test: primary screen, population patch clamp on CHO cells stably expressing hERG; higher = less effect of the substance
# 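Further: peak tail current of the secondary pulse compared with the same well before compound.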
# Sequence of human ether-à-go-go-related gene (hERG) potassium channel (Q12809 whole entry, looked up): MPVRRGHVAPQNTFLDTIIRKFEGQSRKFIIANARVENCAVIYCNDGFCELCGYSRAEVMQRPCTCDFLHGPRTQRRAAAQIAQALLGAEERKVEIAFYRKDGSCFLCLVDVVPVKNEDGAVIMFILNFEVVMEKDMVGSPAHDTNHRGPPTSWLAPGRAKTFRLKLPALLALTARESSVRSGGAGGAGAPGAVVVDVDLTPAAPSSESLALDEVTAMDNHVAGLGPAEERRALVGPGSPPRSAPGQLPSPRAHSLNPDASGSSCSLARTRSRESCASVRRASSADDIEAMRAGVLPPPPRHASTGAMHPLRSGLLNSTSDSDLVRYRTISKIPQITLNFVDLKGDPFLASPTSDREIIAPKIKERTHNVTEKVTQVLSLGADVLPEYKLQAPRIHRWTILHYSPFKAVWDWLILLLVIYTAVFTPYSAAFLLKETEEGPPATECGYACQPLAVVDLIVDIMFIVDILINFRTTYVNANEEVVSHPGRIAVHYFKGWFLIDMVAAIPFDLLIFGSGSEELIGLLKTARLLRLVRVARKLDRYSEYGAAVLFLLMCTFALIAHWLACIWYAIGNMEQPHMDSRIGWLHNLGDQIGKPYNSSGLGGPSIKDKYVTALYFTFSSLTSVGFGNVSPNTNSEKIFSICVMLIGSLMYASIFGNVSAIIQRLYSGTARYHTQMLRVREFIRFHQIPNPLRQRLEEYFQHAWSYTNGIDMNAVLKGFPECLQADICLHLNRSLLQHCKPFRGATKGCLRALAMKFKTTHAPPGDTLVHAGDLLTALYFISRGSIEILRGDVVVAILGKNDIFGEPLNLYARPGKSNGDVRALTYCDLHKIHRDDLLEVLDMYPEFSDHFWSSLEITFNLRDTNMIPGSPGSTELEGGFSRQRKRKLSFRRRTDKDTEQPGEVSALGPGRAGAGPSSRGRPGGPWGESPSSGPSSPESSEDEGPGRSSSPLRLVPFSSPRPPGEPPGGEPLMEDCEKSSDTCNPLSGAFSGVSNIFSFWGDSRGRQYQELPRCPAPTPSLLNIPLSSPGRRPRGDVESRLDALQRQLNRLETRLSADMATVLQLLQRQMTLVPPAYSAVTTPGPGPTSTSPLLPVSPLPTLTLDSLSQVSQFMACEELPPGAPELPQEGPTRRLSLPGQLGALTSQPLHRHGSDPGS
row,Structure (SMILES),"hERG current change (%, negative = inhibition) at 10uM [%]"
1,COc1ccc(-n2nnnc2SC(C)C(N)=O)cc1 (stereo not drawn),8.68
2,CCCC(=O)Nc1c(-c2ccccc2)c(=O)c(C)nn1-c1ccccc1,10.3
3,Cc1cccc(C(=O)N2CCCC(N3CCN(c4cccc(Cl)c4)CC3)C2)n1 (stereo not drawn),-17.5
4,Cc1cc(C)n2nnnc2n1,18.5
5,CN1CCc2c(sc(N)c2C(N)=O)C1,6.59
6,COc1cc(NC(=O)c2ccccc2Cl)c(OC)cc1NC(=O)CN1CCOCC1,-3.34
7,CCCNC(=O)CCc1c(C)nc2c(c(C)nn2-c2ccccc2)c1C,0.304
8,O=C(CSc1nn(-c2ccccc2)c(=S)s1)Nn1cnnc1,14.8
9,O=C(/C=C/c1ccco1)N1CCN(c2ccccc2)CC1,-1.71
10,Cc1ccc(S(=O)(=O)N(C)C)cc1NC(=O)COC(=O)CCC(=O)c1cccs1,-21.8
11,Cc1ccc(/C=C2\SC(N3CCCC3)=NC2=O)cc1,-22.4
12,Cc1cccc(NC(=O)CCN2CCC(C(N)=O)CC2)c1,9.57
13,CC[N+](C)(C)CCN(Cc1ccc(Cl)cc1)c1ccccn1.[Br-],-68.6
14,COc1ccc(C(=O)NCCCCc2ccccc2)cc1,-4.68
15,CC(CN(C)Cc1ccccc1)OC(=O)c1ccc2c(c1)OCCO2.Cl (stereo not drawn),5.15
16,COc1ccccc1CCNC(=O)c1ccc(OC)c(OC2CCN(C(C)C)CC2)c1,-46.3
17,COc1cc(C)ccc1OCCOCCN(C)Cc1ccccc1.O=C(O)C(=O)O,-32.8
18,COc1ccc(OCC(=O)N2CCN(C(=O)c3ccco3)CC2)cc1,-32.3
19,Cc1cc(C)cc(NC(=O)CCCSc2nc3ccccc3[nH]2)c1,-2.7
20,CN(C)S(=O)(=O)c1ccc(Cl)c(NC(=O)COC(=O)CN2C(=O)C3CCCCC3C2=O)c1 (stereo not drawn),6.74
21,Oc1ccc(CN2CCc3ccccc3C2)c2cccnc12,-48.8
22,N=c1c(C(=O)NCCc2ccccc2)cc2c(=O)n3ccccc3nc2n1CC1CCCO1 (stereo not drawn),-90.7
23,COc1cc(/C=N/NC(=O)c2ccc(O)cc2)ccc1OCC(=O)Nc1cccc([N+](=O)[O-])c1,10.3

row,Structure (SMILES),"hERG current change (%, negative = inhibition) at 10uM [%]"
1,CCN(CC)CCNCc1cc(Cl)ccc1OCc1ccccc1F.Cl,-72.8
2,CC(C(=O)N1CCOCC1)c1ccc([N+](=O)[O-])cc1 (stereo not drawn),9.94
3,CC(/C=N/NC(=O)Cn1cnc2c1c(=O)n(C)c(=O)n2C)=C\c1ccco1,-10.2
4,OCC1(Cc2cccc(Cl)c2)CCCN(Cc2ccc(F)c(F)c2)C1 (stereo not drawn),-51.2
5,CC1CCN(C(=O)COC(=O)c2cc(Cl)cc(Cl)c2N)CC1,-19.9
6,CCCCCCOC(=O)C(C#N)c1nc2ccccc2nc1N1CCCCC1 (stereo not drawn),1.37
7,C/C(=N\NC(=O)CNc1ccc(F)cc1)c1cc2ccccc2o1,-26.6
8,CCN1CCN(CCC(=O)Nc2ccccc2)CC1,8.58
9,N#Cc1ccc(N2CCNCC2)c(F)c1,-69
10,CCC(C)[C@H](NC(=O)NCc1ccc(OC)c(OC)c1)C(=O)O (stereo partly drawn),7.82
11,Cc1cc(C)n2nc(C(=O)OCCOc3ccc(F)cc3)nc2n1,-12.3
12,O=C(NCCCN1CCc2ccccc2C1)C1CCN(c2nnc(-n3cccc3)s2)CC1,-55.6
13,Cc1cc([N+](=O)[O-])nn1CC(=O)Nc1ccc(F)cc1,6.31
14,Cc1ccc(OCC(=O)Nc2ccccc2F)cc1C,23.6
15,C=CCn1c(SC2CCOC2=O)nc2scc(C3CC3)c2c1=O (stereo not drawn),-64.6
16,COc1ccc(NC(=O)C2CC2)cc1-n1cnnn1,5.86
17,COc1cc(CN2CCN(Cc3c[nH]c4ccccc34)CC2CCO)cc(OC)c1 (stereo not drawn),-32.3
18,CC(O)CNC(=O)c1ccc(-c2nn(C)c(=O)c3ccccc23)cc1 (stereo not drawn),-0.479
19,O=C(CN1CCN(c2ccccc2)CC1)Nc1ccc(Oc2ccccc2)cc1,15.6
20,O=C(NC1CC1)C1CCN(C2CCN(C(=O)c3c(F)cccc3Cl)CC2)CC1,13.3
21,N#Cc1ccc(NCCc2ccccn2)c([N+](=O)[O-])c1,-74
22,CCNC(=S)N1CCN(C(=O)c2ccco2)CC1,5.8
